According to PubChem BioAssay:
Active and inactive are the calls of the source.

Legend:
[1] = target: Albumin (Bos taurus) (UniProt P02769); experiment: bovine serum albumin binders on microarray, profiling panel, artefact control for SMM control protein annotation, biochemical, small-molecule microarray, Alexa647 label, 635/667 nm fluorescence (AID 1118); details: BSA-A647 binding, fluorescence 635 nm, higher = more signal;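 further: score merges 667 nm emission intensity and signal-to-noise per printed compound spot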
[2] = small-molecule microarray binders of probe aXIP, primary screen, biochemical, NeuroSMM set, 635/667 nm fluorescence (AID 1119); details: higher = more signal, called active from +8 up or from −8 down;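 further: probe is the protein aXip251-270 applied at 1 µg/mL to compound-printed slides; binding of probe to printed compounds measured as 667 nm fluorescence plus signal to noise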
[3] = small-molecule binders of probe aNOTCH3, primary screen, biochemical, small-molecule microarray, 635/667 nm fluorescence (AID 1120); details: higher = more signal;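 further: probe is a biotin-tagged antibody raised against NOTCH3 rather than NOTCH3 protein; score merges spot fluorescence near 667 nm with spot signal to noise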
[4] = small-molecule binders of probe aNOTCH2, primary screen, biochemical, small-molecule microarray, 635/667 nm fluorescence (AID 1121); details: higher = more signal;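 further: score merges feature fluorescence read at 667 nm with its signal to noise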
[5] = target: Carbonic anhydrase 2 (Homo sapiens) (UniProt P00918); experiment: CAII small-molecule binders, profiling panel, biochemical, small-molecule microarray, Alexa647-labelled CAII (AID 1122); details: CAII-A647 binding fluorescence, higher = more signal
[6] = COS7 lysate on small-molecule microarray, probe aHis, 635 nm (AID 1123); details: COS7 cell lysate, fluorescence, higher = more signal;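 further: z-score combines 667nm fluorescence intensity with signal-to-noise per printed compound spot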
[7] = compound binding in COS7 lysate, probe aLAP1, primary screen, cell lysate, small-molecule microarray (AID 1124); details: probe aLAP1, fluorescence, higher = more signal;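 further: lysate comes from COS7 cells expressing LAP1 and is applied at 0.3 µg/mL; score merges spot fluorescence near 667 nm with signal-to-noise over triplicate slides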
[8] = tested on: Sam68 (KHDRBS1); experiment: Sam68 small-molecule binders, primary screen, biochemical, small-molecule microarray, 635 nm fluorescence (AID 1125); details: small-molecule microarray binding, higher = more signal;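 further: score merges 667 nm channel intensity with signal to noise over triplicate slides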
[9] = tested on: Chordin-like protein 2 (CHRDL2); experiment: CHRDL2 small-molecule binders, primary screen, biochemical, small-molecule microarray, 635 nm fluorescence (AID 1126); details: small-molecule microarray binding, fluorescence 635 nm; higher = more signal;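 further: printed compound slides probed with Chrdl2 protein at 4 µg/mL for 1 h at 4 C; score merges 667 nm emission intensity with signal to noise over three replicate slides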
[10] = target: Concanavalin-A (Canavalia ensiformis) (UniProt P02866); experiment: ConA small-molecule binders, primary screen, artefact control for SMM control protein annotation, biochemical, small-molecule microarray, Alexa647 label, 635 nm (AID 1127); details: ConA-A647 binding fluorescence, higher = more signal;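 further: z combines 667 nm emission intensity with signal-to-noise across three replicate slides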
[11] = anti-His antibody binders, primary screen, artefact control for SMM control protein annotation, biochemical, small-molecule microarray, 635 nm fluorescence (AID 1128); details: anti-His Alexa647 antibody binding, higher = more signal;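 further: score merges feature fluorescence with signal-to-noise for each printed compound spot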
[12] = tested on: Human papillomavirus type 1a E7 protein (residues 1-88); experiment: HPV1a E7 small-molecule binders, primary screen, biochemical, small-molecule microarray, residues 1-88, 635 nm (AID 1129); details: small-molecule microarray binding, fluorescence 635 nm; higher = more signal
[13] = target: Focal adhesion kinase 1 (Homo sapiens) (UniProt Q05397); experiment: small-molecule microarray binders of FAK, primary screen, biochemical, 635/667 nm fluorescence, BSA, DTT (AID 1130); details: PTK2 binding, 635 nm fluorescence, higher = more signal;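 further: composite of spot emission at 667 nm and signal to noise over triplicate slides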
[14] = tested on: Fibrinogen (Alexa647-labelled); experiment: fibrinogen binders on compound microarrays, profiling panel, artefact control for SMM control-protein annotation, biochemical, small-molecule microarray, 635/667 nm fluorescence (AID 1131); details: fibrinogen-A647 binding fluorescence, higher = more signal;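 further: z-score merges 667 nm fluorescence with per-spot signal-to-noise over triplicate slides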
[15] = target: Follistatin (Homo sapiens) (UniProt P19883); experiment: follistatin binders on small-molecule microarrays, primary screen, biochemical, small-molecule microarray, 635/667 nm fluorescence (AID 1132); details: FST binding, 635 nm fluorescence, higher = more signal
[16] = target: Fibroblast growth factor 2 (Homo sapiens) (UniProt P09038); experiment: FGF2 binders on small-molecule microarrays, primary screen, biochemical, small-molecule microarray, 635/667 nm fluorescence (AID 1133); details: small-molecule microarray binding, FGF2, fluorescence 635/667; higher = more signal
[17] = mitochondrial membrane potential change in A549 cells, profiling panel, cell-based, JC-1 fluorescence, basal, 24 h, 100 nL (AID 1138); details: higher = more signal;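 further: A549 lung adenocarcinoma cells under basal conditions with no added stimulus; test concentration not given here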
[18] = tested on: Lefty1; experiment: Lefty1 binders on small-molecule microarrays, primary screen, biochemical, small-molecule microarray, 635/667 nm fluorescence (AID 1139); details: small-molecule microarray binding, fluorescence 635/667; higher = more signal
[19] = tested on: wheat germ agglutinin (Triticum aestivum), Alexa647-labelled; experiment: wheat germ agglutinin binders on compound microarrays, profiling panel, artefact control for SMM control-protein annotation, biochemical, small-molecule microarray, 635/667 nm fluorescence (AID 1140); details: WGA-A647 binding, 635 nm fluorescence, higher = more signal;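 further: score merges 667 nm feature emission with signal to noise over triplicate slides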
[20] = target: Luciferin 4-monooxygenase (Photinus pyralis) (UniProt P08659); experiment: firefly luciferase enzyme inhibitors, primary screen, biochemical, luminescence, purified enzyme, 2006 set (AID 1141); details: SteadyGlo luminescence, 30 min, higher = more signal, called active from +8 up or from −8 down;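 further: cell-free assay with purified firefly luciferase at 100 ng per well in PBS; test concentration not given here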
Chain of Luciferin 4-monooxygenase (Photinus pyralis) (P08659 whole entry, looked up): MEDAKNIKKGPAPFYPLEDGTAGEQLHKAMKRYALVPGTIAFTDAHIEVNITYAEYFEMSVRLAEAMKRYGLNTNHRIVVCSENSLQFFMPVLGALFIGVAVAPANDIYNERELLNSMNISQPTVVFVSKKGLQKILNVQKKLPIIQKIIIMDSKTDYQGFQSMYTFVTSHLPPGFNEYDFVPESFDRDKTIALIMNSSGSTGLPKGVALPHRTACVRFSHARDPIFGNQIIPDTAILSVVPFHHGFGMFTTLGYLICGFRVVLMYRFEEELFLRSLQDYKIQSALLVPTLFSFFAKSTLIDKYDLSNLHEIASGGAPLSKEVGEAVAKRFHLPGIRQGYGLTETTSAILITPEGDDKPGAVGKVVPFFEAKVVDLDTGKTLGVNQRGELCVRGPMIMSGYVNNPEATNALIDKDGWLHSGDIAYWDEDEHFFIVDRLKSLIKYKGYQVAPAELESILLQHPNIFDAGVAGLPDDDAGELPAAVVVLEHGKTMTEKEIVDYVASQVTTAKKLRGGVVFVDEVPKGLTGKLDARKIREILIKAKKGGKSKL

Chain of Fibroblast growth factor 2 (Homo sapiens) (P09038 whole entry, looked up): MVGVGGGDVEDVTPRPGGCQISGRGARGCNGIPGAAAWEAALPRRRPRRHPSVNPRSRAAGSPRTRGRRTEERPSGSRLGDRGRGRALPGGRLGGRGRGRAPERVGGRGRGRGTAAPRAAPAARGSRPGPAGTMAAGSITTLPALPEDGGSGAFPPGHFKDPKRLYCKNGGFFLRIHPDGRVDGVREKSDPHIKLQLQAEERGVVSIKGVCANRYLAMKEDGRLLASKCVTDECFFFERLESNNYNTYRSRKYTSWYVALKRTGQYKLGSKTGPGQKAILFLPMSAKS
Chain of Concanavalin-A (Canavalia ensiformis) (P02866 whole entry, looked up): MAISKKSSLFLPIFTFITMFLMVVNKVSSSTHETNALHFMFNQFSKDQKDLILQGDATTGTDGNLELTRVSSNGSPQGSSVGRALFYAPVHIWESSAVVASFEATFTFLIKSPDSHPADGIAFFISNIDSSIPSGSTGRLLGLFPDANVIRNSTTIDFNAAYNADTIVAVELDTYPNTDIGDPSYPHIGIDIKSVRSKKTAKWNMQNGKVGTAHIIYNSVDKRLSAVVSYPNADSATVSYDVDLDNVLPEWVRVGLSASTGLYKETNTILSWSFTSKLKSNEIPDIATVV
Chain of Focal adhesion kinase 1 (Homo sapiens) (Q05397 whole entry, looked up): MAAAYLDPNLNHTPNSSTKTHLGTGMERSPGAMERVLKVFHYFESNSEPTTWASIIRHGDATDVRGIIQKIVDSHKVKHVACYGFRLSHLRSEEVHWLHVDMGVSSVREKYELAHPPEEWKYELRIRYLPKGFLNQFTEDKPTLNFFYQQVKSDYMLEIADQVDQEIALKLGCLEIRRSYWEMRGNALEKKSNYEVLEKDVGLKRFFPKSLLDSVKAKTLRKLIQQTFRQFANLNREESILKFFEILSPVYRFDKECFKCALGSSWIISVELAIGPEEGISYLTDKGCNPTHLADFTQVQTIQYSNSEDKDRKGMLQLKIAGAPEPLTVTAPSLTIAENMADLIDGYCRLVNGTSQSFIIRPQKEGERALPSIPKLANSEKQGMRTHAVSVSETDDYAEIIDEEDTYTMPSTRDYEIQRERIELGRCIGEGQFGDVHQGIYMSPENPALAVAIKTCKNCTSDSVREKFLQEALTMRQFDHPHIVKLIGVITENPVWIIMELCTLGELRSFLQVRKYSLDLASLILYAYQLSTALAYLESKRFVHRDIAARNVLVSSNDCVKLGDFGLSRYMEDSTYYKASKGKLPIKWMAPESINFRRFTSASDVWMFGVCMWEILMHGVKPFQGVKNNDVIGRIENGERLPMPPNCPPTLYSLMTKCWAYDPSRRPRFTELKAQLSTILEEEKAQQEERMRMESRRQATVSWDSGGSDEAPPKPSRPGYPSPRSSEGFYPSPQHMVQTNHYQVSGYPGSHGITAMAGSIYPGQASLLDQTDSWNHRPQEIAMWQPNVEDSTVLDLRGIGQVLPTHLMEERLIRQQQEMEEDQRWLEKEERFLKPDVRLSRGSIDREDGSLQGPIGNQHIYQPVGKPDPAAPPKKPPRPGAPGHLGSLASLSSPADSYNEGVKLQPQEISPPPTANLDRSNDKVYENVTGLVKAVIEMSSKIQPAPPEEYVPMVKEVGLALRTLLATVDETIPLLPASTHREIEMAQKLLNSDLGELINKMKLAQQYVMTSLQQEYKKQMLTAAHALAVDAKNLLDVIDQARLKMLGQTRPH
Chain of Albumin (Bos taurus) (P02769 whole entry, looked up): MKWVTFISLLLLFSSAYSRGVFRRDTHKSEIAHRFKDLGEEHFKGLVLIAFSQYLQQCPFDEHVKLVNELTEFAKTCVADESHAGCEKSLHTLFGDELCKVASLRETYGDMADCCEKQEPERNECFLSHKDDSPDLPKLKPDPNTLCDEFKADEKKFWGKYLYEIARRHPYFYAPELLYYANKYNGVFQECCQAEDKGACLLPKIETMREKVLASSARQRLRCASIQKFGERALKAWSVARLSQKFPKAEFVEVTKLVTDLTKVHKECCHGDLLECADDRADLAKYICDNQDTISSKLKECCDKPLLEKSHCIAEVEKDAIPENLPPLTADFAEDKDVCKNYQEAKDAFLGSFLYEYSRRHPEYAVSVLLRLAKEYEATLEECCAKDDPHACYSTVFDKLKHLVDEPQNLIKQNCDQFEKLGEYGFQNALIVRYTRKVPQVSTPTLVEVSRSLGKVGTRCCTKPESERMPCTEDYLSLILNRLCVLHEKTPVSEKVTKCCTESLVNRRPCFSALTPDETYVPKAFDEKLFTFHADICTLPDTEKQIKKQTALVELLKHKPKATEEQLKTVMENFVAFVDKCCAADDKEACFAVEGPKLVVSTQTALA
Chain of Follistatin (Homo sapiens) (P19883 whole entry, looked up): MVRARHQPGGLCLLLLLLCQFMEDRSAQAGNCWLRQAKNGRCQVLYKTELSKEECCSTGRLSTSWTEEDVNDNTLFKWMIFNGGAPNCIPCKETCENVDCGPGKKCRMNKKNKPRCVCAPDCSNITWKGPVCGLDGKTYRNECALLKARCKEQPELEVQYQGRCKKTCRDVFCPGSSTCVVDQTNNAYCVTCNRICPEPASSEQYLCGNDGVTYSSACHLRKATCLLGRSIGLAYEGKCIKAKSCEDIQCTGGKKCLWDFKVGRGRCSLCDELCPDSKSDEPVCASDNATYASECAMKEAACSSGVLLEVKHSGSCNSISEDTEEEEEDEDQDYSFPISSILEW

| Compound | composite z-score [1] | composite Z-score [2] | composite z-score [3] | composite z-score [4] | composite z-score [5] | composite z-score [6] | composite z-score [7] | composite z-score [8] | composite z-score [9] | composite z-score [10] | composite z-score [11] | composite z-score [12] | composite z-score [13] | composite z-score [14] | composite z-score [15] | composite z-score [16] | z-score [17] | composite z-score [18] | composite z-score [19] | z-score [20] |
| --- | --- | --- | --- | --- | --- | --- | --- | --- | --- | --- | --- | --- | --- | --- | --- | --- | --- | --- | --- | --- |
| CCCCC(O)C1C=CC2C(=O)N(C)C(=O)C2N1N1CCCCC1 (stereo not given) | 0.843 | 0.257 (inactive) | 0.291 | 0.0675 | 0.821 | 2.45 | 0.536 | 0.952 | 0.372 | 0.0635 | 1.69 | 0.678 | 0.367 | 1.03 | 0.971 | -0.331 | -0.0954 | 0.412 | 1.19 | 0.452 (inactive) |
| CCCC[C@@H]1C[C@H]1[C@@H](NC(=O)c1cccnc1)c1ccc(Cl)cc1 | -1.41 | -0.29 (inactive) | -0.429 | -0.185 | -0.404 | 0.878 | -0.271 | -1.27 | -1.95 | -2.03 | -1.38 | -2.87 | -0.518 | -2.97 | -2.16 | -2.46 | 0.66 | -2.59 | -1.72 | 0.928 (inactive) |
| CCOC(=O)C1=CC[C@@H](c2ccccc2)N(S(=O)(=O)c2ccc(C)cc2)[C@H]1c1ccc(CC)cc1 | 0.847 | -0.579 (inactive) | 0.0749 | -0.0371 | 0.571 | 1.52 | 0.662 | 1.1 | -0.0671 | 1.11 | 1.09 | 1.18 | 0.761 | 0.966 | 0.352 | 0.286 | 2.58 | 0.245 | 0.758 | 1.46 (inactive) |
| O=C1NC(=O)C2C1C=CC(C(O)c1ccc(I)cc1)N2Nc1ccccn1 (stereo not given) | 0.898 | 0.369 (inactive) | -0.0677 | -0.0026 | 0.819 | 2.35 | 1.48 | -0.302 | 0.37 | 0.445 | 2.1 | 0.134 | 0.675 | 0.791 | 0.367 | -0.109 | -0.279 | -0.19 | 1.23 | -0.759 (inactive) |
| CC(c1ccccc1)C(O)C1C=CC2C(=O)N(c3ccccc3)C(=O)C2N1Nc1ccccc1 (stereo not given) | 1.01 | 0.304 (inactive) | 0.298 | -0.112 | 0.493 | 3.12 | 0.426 | 1.34 | -0.298 | 1.11 | 0.546 | 1.28 | 0.476 | 1.03 | 1.03 | -0.124 | -1.27 | 0.858 | 1.02 | -0.674 (inactive) |
| COCCOC(=O)N1C(=O)[C@@]2(c3cc(C#CCCO)ccc31)[C@H](c1ccc(OCCO)cc1)N1[C@H](c3ccccc3)[C@H](c3ccccc3)OC(=O)[C@H]1[C@@H]2C(N)=O | 0.482 | 0.606 (inactive) | -0.0117 | -0.0567 | 0.588 | 1.93 | -0.591 | 1.29 | 0.437 | 1.17 | 1.3 | 1.2 | 0.711 | 0.837 | 1.04 | 0.752 | -0.212 | 0.496 | 0.694 | -1.77 (inactive) |
